Source: PubChem BioAssay (National Center for Advancing Translational Sciences (NCATS))
TDP1 cell CPT: growth inhibition of DT40 Tdp1-/-;hTDP1 cells with camptothecin (screen for TDP1 inhibitors); chicken DT40 Tdp1-/-;hTDP1 cells + 20 nM CPT, ATP luminescence, 48 h; Potency, µM (doses to about 46.2 µM), for the others: at the top dose activity change, negative = growth inhibition, most hits filed as inhibitors; 420,000 tested, 12% active; AID 686979; also: nearly all actives have a fitted effect of over 55% in size
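Chicken DT40 Tdp1-/- cells stably complemented with human TDP1 were seeded at 400 cells/well in medium containing 20 nM camptothecin, exposed to pin-transferred compounds, and grown at 37 °C for at least 48 hr. Viability was read as ATP luminescence.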
KB-V1 MDR tox: kills drug-selected multidrug resistant KB-V1 cells; 400,000 tested, 3.4% active; KB-V1 MDR cells viability, CellTiter-Glo, 72 h; Potency, µM (highest dose often 46.1 µM), actives largely listed as cytotoxic; also: nearly all actives have a fitted effect of over 60% in size
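Cytotoxicity toward P-gp-expressing KB-V1 cells was determined as loss of CellTiter-Glo luminescence after 72 h at 37 degrees C. Compounds were tested in quantitative HTS format across a concentration range, with curves fitted to normalized data.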
TDP1 cell noCPT: qHTS for Inhibitors of human tyrosyl-DNA phosphodiesterase 1 (TDP1): qHTS in cells in absence of CPT. 420,000 tested, 15% active. DT40 Tdp1-/- hTDP1 cells, no CPT, ATP luminescence, 48 h. Potency, µM (titrated, usually from 46.2 µM), inactives show at the highest dose activity change, negative = growth inhibition, actives largely listed as inhibitors; also: nearly all actives have a fitted effect of over 55% in size
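Cells were dispensed at 400 per well, compounds added by pin tool, plates incubated ≥48 hr at 37 °C, then CellTiter-Glo added for 30 min at room temperature before luminescence reading. Line: DT40 Tdp1-/- complemented with hTDP1; camptothecin omitted.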
KB-3-1 tox: kills parental KB-3-1 adenocarcinoma cells. KB-3-1 viability, CellTiter-Glo ATP luminescence, 72 h. Potency, µM (top dose mostly 46.1 µM), most hits filed as cytotoxic. 400,000 tested, 1.4% active. AID 1347075; also: nearly all actives have a fitted effect of over 60% in size
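Cytotoxicity in the drug-sensitive parental line KB-3-1 was scored as loss of CellTiter-Glo luminescence following 72 h incubation with compound. Values come from curve fitting of normalized concentration-response data.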
HT1080NT lethal: kills 2HG-producing HT-1080-NT fibrosarcoma cells; HT-1080-NT fibrosarcoma viability, CellTiter-Glo ATP luminescence, 48 h; Potency, µM (highest dose often 46.1 µM), for the others: at the highest dose activity, negative = less viability, actives largely listed as cytotoxic; 360,000 tested, 1.6% active; AID 686970;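 also: NT is the 2HG producing partner of a matched IDH1 knockdown line; 0% = DMSO-treated cells and -100% = media-only wells without cells; nearly all actives have a fitted effect of over 55% in size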
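HT-1080-NT fibrosarcoma cells (2HG-overproducing), 750 cells/well in RPMI with 5% FBS, dosed after 2 h and incubated 48 h at 37C. CellTiter-Glo luminescence normalized to DMSO and no-cell wells; concentration-response curves fitted and classed.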
HT1080 IDH1KD tx: HT-1080 IDH1 knockdown cell toxicity (counter line); 360,000 tested, 2% active; HT-1080 IDH1 knockdown viability, ATP luminescence, 48 h; Potency, µM (doses to about 46.1 µM), for inactives: at the top dose activity, negative = toxicity, actives largely listed as cytotoxic;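 also: 0% = DMSO wells and -100% = cell-free medium wells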
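In this qHTS, HT-1080 cells depleted of IDH1 are exposed for 48 h at 37 °C to compound titrations. Toxicity is scored from CellTiter-Glo luminescence, with DMSO as full viability and medium alone as none.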
* = called active by the depositor; i = inactive; u = inconclusive; x = no result given; [ ] = remark or other dose. Only some compounds are listed: those with a hit (about 19% of all), similar ones and a draw of the others. Calls follow the shape of the dose curve; as a rule, active = well fitted curve in the direction sought with a large enough effect; inconclusive = small, poorly fitted or top-dose-only effect, or another doubt; inactive = no such curve, though single readings can be large; an effect the other way counts as inactive or inconclusive. Unless noted, % is scaled to controls: 0 for no effect and ±100 for the full control effect; potency is read from the fitted curve at half-maximal effect.

SMILES	TDP1 cell CPT	KB-V1 MDR tox	TDP1 cell noCPT	KB-3-1 tox	HT1080NT lethal	HT1080 IDH1KD tx
Cc1ccc(NC(=O)c2ccc(S(=O)(=O)N3CCOCC3)cc2)cc1	10%	i	-5%	i	-7%	-9%
CC(=O)Nc1ccc(S(=O)(=O)NC2=C(N3CCN(c4ccc(F)cc4)CC3)C(=O)c3ccccc3C2=O)cc1	10µM*	u	16µM*	i	u	u
CC1=CC(=O)C(C(C)=Nc2ccccc2[N+](=O)[O-])C(=O)O1 (configuration not stated)	9%	i	3%	i	3%	0%
Cc1cccc(NC(=O)c2ccc(N(C)C3CCCCC3)c([N+](=O)[O-])c2)n1	21µM*	2.6µM*	16µM*	u	-23%	u
CC1CCCCN1C(=O)Cn1cnc2cc([N+](=O)[O-])ccc2c1=O (configuration not stated)	15µM*	i	18µM*	i	8%	8%
Cn1c2ccccc2c(=O)c2c(=O)n(-c3ccccc3)c(C3CCCCC3)nc21	u	u	u	i	9%	14%
O=C(Nc1ccc(O)cc1)c1cc2ccccc2c(=O)s1	u	u	16µM*	i	-27%	u
COc1c(F)cccc1C1=CC(=O)C[C@H](c2ccc3c(c2)OCO3)C1	u	i	u	i	-4%	0%
CCCCc1c(C)c(C#N)c2nc3ccccc3n2c1Nc1c(C)n(C)n(-c2ccccc2)c1=O	23µM*	u	16µM*	i	-14%	-23%
O=C(C[n+]1ccccc1Cl)c1cccc([N+](=O)[O-])c1	u	i	u	i	x	x
COc1cccc(CN2CCC2(C)C(=O)Nc2cnc3ccccc3c2)c1F (configuration not stated)	u	u	18µM*	i	-27%	u
CC1=C(C(=O)O)CC(S(=O)(=O)O)C1(C)C (configuration not stated)	6%	i	-3%	i	1%	19%
CCOC(=O)Cn1c(=O)c2c(nc3n2CCCN3Cc2ccccc2)n(C)c1=O	4%	i	-24%	i	0%	11%
CN(C)CCNC(=O)c1cccc(-c2cccc3nncn23)c1	-20%	i	-1%	i	0%	22%
Cc1ccc(N/N=C/c2cccnc2)cc1	-11%	21µM*	-7%	u	u	8.2µM*
COc1ccc(N2C(=O)CSC23C(=O)N(Cc2ccccc2F)c2ccccc23)cc1Cl (configuration not stated)	x	18µM*	x	u	x	x
Cc1ccc(SCC(=O)Nc2ccc3oc(-c4cccc(C)c4)nc3c2)cc1	u	i	15µM*	i	x	x
CNc1ncnc2sc(-c3ccccc3)cc12	16µM*	9.2µM*	u	u	-22%	-17%
COc1ccccc1NC(=O)C(Cc1ccccc1)NS(=O)(=O)c1ccc2c(c1)CCN2C(C)=O (configuration not stated)	4%	i	-28%	i	x	x
O=C(COC(=O)c1ccc(Cl)nc1)Nc1cccnc1Cl	10%	i	0%	i	1%	11%
CCCS(=O)(=O)NC(=O)C1(C)CCCN(C(=O)c2ccc(OC)cc2OC)C1 (configuration not stated)	-15%	i	-13%	i	u	14%
Cc1ccc(NC(=O)Cc2n[nH]c(=O)c3ccccc23)cc1S(=O)(=O)N1CCCCCC1	u	u	16µM*	u	-2%	-9%
Cc1cccc(-n2cc(-c3ccccc3)c3c(N4CCOCC4)ncnc32)c1	u	u	u	i	21µM*	13µM*
O=C(NC(Cc1c[nH]c2ccccc12)C(=O)N/N=C/c1ccc(Cl)cc1)c1cccs1 (configuration not stated)	12µM*	i	u	i	u	u
C/C(CCc1ccc2c(c1)OCO2)=N\NC(=O)c1ccc(C)cc1C	1%	i	2.9µM*	i	-9%	-3%
SMILES	TDP1 cell CPT	KB-V1 MDR tox	TDP1 cell noCPT	KB-3-1 tox	HT1080NT lethal	HT1080 IDH1KD tx
OCCOCCNc1ncnc2sc(-c3ccccc3)cc12	u	u	u	u	-14%	-9%
O=C1CN(C(=O)Cc2ccc(F)cc2)C(c2ccccc2)c2cc(Br)ccc2N1 (configuration not stated)	u	i	u	i	x	x
COc1ccccc1NC(=O)N(Cc1cccs1)Cc1cc2cc3c(cc2[nH]c1=O)OCO3	u	u	16µM*	u	u	u
CC/C(=C\c1ccc(C(=O)OC)cc1)c1cc(OC)cc2oc3ccccc3c12	u	i	u	i	x	x
CCc1ccc(-c2nc(CN3CCC(C(=O)NCCc4ccc(OC)c(OC)c4)CC3)c(C)o2)cc1	16µM*	u	u	u	-14%	-14%
COc1ccccc1-c1nc2c(c(SCc3ccc(F)cc3Cl)n1)Cc1c(CO)cnc(C)c1O2	1%	i	-5%	i	x	x
CCN(CC)C(=O)[C@H]1CC(CC(=O)NC/C=C(\C)CCC=C(C)C)C(=O)N2CCc3c([nH]c4ccc(OC)cc34)[C@]12C (some centres not stated)	u	u	u	u	u	16µM*
CC1CCN(c2cc(C#N)c(C#N)cc2[N+](=O)[O-])CC1	-18%	i	-10%	i	12%	1%
N#Cc1cc2c(OCC(O)CN3CCN(C(c4ccccc4)c4ccccc4)CC3)cccc2[nH]1 (configuration not stated)	8.9µM*	x	5.6µM*	x	x	x
S=C(NCc1ccccc1)Nc1ccc2ccccc2c1	10%	i	2%	i	0%	0%
COc1ccccc1CNC(=O)COc1ccccc1OC	-9%	i	-1%	i	10%	2%
COc1ccc2nc(SCC(=O)c3c(C)[nH]c4ccccc34)nc(C)c2c1	1%	u	-13%	i	x	x
COc1ccc(CNC(=O)CCCn2nc([N+](=O)[O-])cc2C)cc1	-7%	i	-13%	i	-1%	-9%
CCOC(=O)C(=Cc1ccc(Br)cc1)C(=O)OCC	12µM*	16µM*	2.9µM*	u	21µM*	6.5µM*
CN(C)c1ccc(O)c2c1CC1CC3[C@@H](N(C)C)C(=O)C(C(N)=O)=C(O)[C@]3(O)C(=O)C1=C2O (some centres not stated)	8.2µM*	i	3.7µM*	i	x	x
